According to PubChem BioAssay (Tox21):
Records with an inconclusive call do not appear. Active and inactive are the calls of the source. Unless noted, calls come from the whole dose curve; as a rule, active = well fitted curve in the direction sought with a large enough effect in the repeat runs; inconclusive = weak or mixed curves; inactive = no such curve, though single readings can be large; an effect the other way counts as inactive or inconclusive.

How the values were obtained:
[1] = A CellTox Green Cytotoxicity Assay to monitor cytotoxicity in HEK293 cells - 8 hour (AID 1224884); note: nearly all actives have a fitted effect of over 35% in size
How it was run: (§1)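 Each value comes from one timepoint of a single continuous run in which HEK293 cells with CellTox Green were exposed to compound for up to 40 h at 37 C, dye fluorescence rising with cell death.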

[2] = qHTS RealTime-Glo MT Cell Viability Assay in HepG2 cells - 16 hour (AID 1224885); note: nearly all actives have a fitted effect of over 50% in size
How it was run: (§2)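 HepG2 cells were seeded at 600 cells/well together with NanoLuc luciferase and a cell-permeant prosubstrate, preincubated 5 h at 37 C/5% CO2, then pin-dosed with compounds in DMSO. Nonlytic luminescence from viable cells was read at each time point.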

[3] = qHTS RealTime-Glo MT Cell Viability Assay in HEK293 cells - 24 hour (AID 1224886); note: top concentration of the series differs between compounds; nearly all actives have a fitted effect of over 50% in size
How it was run: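 HEK293 cells were seeded at 600 cells/well together with NanoLuc luciferase and cell-permeant prosubstrate, preincubated 5 h at 37 C/5% CO2, then given compound in DMSO by pintool. Luminescence from viable-cell prosubstrate reduction was read repeatedly over 40 h.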

[4] = qHTS RealTime-Glo MT Cell Viability Assay in HEK293 cells - 8 hour (AID 1224887); note: top concentration of the series differs between compounds; nearly all actives have a fitted effect of over 50% in size
How it was run: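 qHTS format; HEK293 cells with NanoLuc/prosubstrate reagent, 37 C/5% CO2 for 5 h pre-dosing; compounds 23 nL in DMSO; luminescence at each time point reflects viable cells.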

[5] = A CellTox Green Cytotoxicity Assay to monitor cytotoxicity in HEK293 cells - 16 hour (AID 1224888); note: nearly all actives have a fitted effect of over 35% in size
How it was run: as §1

[6] = qHTS RealTime-Glo MT Cell Viability Assay in HepG2 cells - 0 hour (AID 1224889); note: nearly all actives have a fitted effect of over 50% in size
How it was run: as §2

[7] = A CellTox Green Cytotoxicity Assay to monitor cytotoxicity in HepG2 cells - 8 hour (AID 1224890); note: nearly all actives have a fitted effect of over 45% in size
How it was run: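 Continuous culture of HepG2 cells with a membrane-impermeant DNA dye; rising fluorescence marks dead cells. Compound exposure lasted up to 40 h at 37 C, with reads every 8 h from 0 h.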

[8] = qHTS assay to identify small molecule antagonists of the estrogen receptor alpha (ER-alpha) signaling pathway using the BG1 cell line in the presence of 0.1 nM 17-beta-estradiol - cell viability counter screen (AID 1259241); note: nearly all actives have a fitted effect of over 40% in size
How it was run: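 Cytotoxicity counter-screen: live-cell protease activity measured by fluorescence (30 min reagent step) in the same wells. Cells were VM7Luc4E2 with endogenous ER-alpha and ERE-driven luciferase, treated 22 hr at 37C alongside 0.1 nM 17beta-estradiol final.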

[9] = qHTS assay to identify small molecule antagonists of the androgen receptor (AR) signaling pathway using the MDA cell line in the presence of 0.5 nM R1881 - cell viability counter screen (AID 1259242); note: nearly all actives have a fitted effect of over 45% in size
How it was run: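 Fluorescence from CellTiter-Fluor, which reports protease activity of live cells, was read 30 min after reagent addition to MDA-kb2 cells that had been incubated 16 hr with compound and 0.5 nM R1881.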

[10] = target: Androgen receptor (Homo sapiens) (UniProt P10275); assay: qHTS assay to identify small molecule antagonists of the androgen receptor (AR) signaling pathway using the MDA cell line in the presence of 0.5 nM R1881 (AID 1259243); note: nearly all actives have a fitted effect of over 50% in size; note: potency is the fitted concentration of half-maximal effect
How it was run: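 Inhibition of R1881 (0.5 nM final) induced reporter signal was measured in human MDA-kb2 cells; note the MMTV promoter also responds to GR. Exposure lasted 16 hr at 37C.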

[11] = target: Estrogen receptor (Homo sapiens) (UniProt P03372); assay: qHTS assay to identify small molecule antagonists of the estrogen receptor alpha (ER-alpha) signaling pathway using the BG1 cell line in the presence of 0.1 nM 17-beta-estradiol (AID 1259244); note: nearly all actives have a fitted effect of over 50% in size
How it was run: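 Quantitative high-throughput screen in VM7Luc4E2 cells: compound plus 0.1 nM E2 (final), 22 h, 37C, 5% CO2; ONE-Glo added, 30 min room temperature, luminescence measured.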

[12] = qHTS assay to identify small molecule HDAC inhibitors - cell viability counter screen (AID 1259365)
How it was run: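 CellTiter-Glo luminescence (30 min, room temperature) reported viability after a 2 h compound exposure at 37 C. Cells: wild-type HCT-116, 1,500 per well, seeded the night before.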

[13] = qHTS assay to identify small molecule agonists of the sonic hedgehog signaling (Shh) pathway - cell viability counter screen (AID 1259366); note: nearly all actives have a fitted effect of over 50% in size
How it was run: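 Cytotoxicity counter screen: CellTiter-Fluor reagent added after 23 h compound exposure, then 1 h at 37C and fluorescence read. Cells were 3T3 Gli1-Luc, seeded 2,000 per well and dosed 4 h post-plating.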

[14] = qHTS assay to identify small molecule antagonists of the sonic hedgehog signaling (Shh) pathway - cell viability counter screen (AID 1259367); note: nearly all actives have a fitted effect of over 55% in size
How it was run: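 Seed 3T3 Gli1-Luc cells at 2,000 per well; incubate 4 hr; add compound in DMSO, then conditioned medium; incubate at 37C with 5% CO2; add CellTiter-Fluor after 23 hr; read fluorescence 1 hr later.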

[15] = qHTS assay to identify small molecule agonists of the sonic hedgehog signaling (Shh) pathway (AID 1259368; calls by dose curve;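 note: NIH/3T3-derived 3T3Gli1-Luc cells carrying a stable Gli1-driven firefly luciferase reporter; series mostly up to about 92 µM; nearly all actives have a fitted effect of over 15% in size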)
How it was run: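 Luminescent signal was taken as a measure of Gli1-controlled luciferase expression in stably transfected NIH/3T3-derived cells that had been treated for 24 hr with compounds delivered in DMSO.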

[16] = qHTS assay to identify small molecule antagonists of the sonic hedgehog signaling (Shh) pathway (AID 1259369; calls by dose curve; note: nearly all actives have a fitted effect of over 45% in size)
How it was run: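 Screening used 3T3Gli1-Luc cells at 2,000 per well, compounds delivered in DMSO, and conditioned medium as agonist stimulus; plates incubated 24hr at 37 C and 5% CO2 before a 30min luciferase step.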

[17] = qHTS assay to identify small molecule HDAC inhibitors (AID 1259364); note: nearly all actives have a fitted effect of over 45% in size; note: potency is the fitted concentration of half-maximal effect; for activity change, negative = inhibition: top concentration of the series differs between compounds
How it was run: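 Endogenous HDAC class I/II activity was measured in wild-type HCT-116 cells by HDAC-Glo luminescence after 2 h compound treatment.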

[18] = target: Estrogen receptor beta (Homo sapiens) (UniProt Q92731); assay: qHTS assay to identify small molecule antagonists of the estrogen receptor beta (ER-beta) signaling pathway (AID 1259378; active = well fitted inhibition curve with a large enough effect in the signal ratio in the repeat runs, not every such curve was filed as active; the % refers to the signal ratio)
How it was run: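 ER-beta-UAS-bla HEK293T cells in 2% charcoal-stripped FBS medium treated with compound plus 1nM final 17-beta-estradiol for 16 hr at 37C. Beta-lactamase reporter read by FRET substrate fluorescence after 2 hours at room temperature.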

[19] = target: Estrogen receptor beta (Homo sapiens) (UniProt Q92731); assay: qHTS assay to identify small molecule agonists of the estrogen receptor beta (ER-beta) signaling pathway (AID 1259377; active = well fitted activation curve with a large enough effect in the signal ratio in the repeat runs, not every such curve was filed as active; the % refers to the signal ratio)
How it was run: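 Ratiometric beta-lactamase FRET read-out came after 2 h substrate loading at room temperature. It followed 16 h compound treatment at 37C of GripTite HEK293T cells carrying a UAS-bla reporter, plated in 2% charcoal-stripped FBS medium.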
% is set by controls: 0 for no effect and ±100 for the full control effect.

Chain of Estrogen receptor (Homo sapiens) (P03372 whole entry, looked up): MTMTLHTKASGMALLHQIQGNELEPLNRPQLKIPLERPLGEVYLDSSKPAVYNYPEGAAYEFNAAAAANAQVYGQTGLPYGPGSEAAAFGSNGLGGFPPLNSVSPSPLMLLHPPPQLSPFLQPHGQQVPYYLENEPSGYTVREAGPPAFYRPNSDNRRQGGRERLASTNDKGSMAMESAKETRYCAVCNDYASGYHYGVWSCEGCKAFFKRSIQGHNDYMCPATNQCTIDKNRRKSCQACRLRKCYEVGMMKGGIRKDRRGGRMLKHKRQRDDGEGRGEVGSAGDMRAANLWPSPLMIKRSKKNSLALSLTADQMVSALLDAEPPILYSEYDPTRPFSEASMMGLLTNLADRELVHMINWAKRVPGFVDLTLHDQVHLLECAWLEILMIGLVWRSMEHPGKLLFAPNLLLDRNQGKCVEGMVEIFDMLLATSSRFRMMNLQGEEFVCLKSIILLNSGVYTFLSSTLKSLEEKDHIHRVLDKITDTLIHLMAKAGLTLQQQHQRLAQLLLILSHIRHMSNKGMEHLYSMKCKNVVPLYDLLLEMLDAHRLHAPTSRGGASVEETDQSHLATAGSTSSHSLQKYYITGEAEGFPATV
Chain of Estrogen receptor beta (Homo sapiens) (Q92731 whole entry, looked up): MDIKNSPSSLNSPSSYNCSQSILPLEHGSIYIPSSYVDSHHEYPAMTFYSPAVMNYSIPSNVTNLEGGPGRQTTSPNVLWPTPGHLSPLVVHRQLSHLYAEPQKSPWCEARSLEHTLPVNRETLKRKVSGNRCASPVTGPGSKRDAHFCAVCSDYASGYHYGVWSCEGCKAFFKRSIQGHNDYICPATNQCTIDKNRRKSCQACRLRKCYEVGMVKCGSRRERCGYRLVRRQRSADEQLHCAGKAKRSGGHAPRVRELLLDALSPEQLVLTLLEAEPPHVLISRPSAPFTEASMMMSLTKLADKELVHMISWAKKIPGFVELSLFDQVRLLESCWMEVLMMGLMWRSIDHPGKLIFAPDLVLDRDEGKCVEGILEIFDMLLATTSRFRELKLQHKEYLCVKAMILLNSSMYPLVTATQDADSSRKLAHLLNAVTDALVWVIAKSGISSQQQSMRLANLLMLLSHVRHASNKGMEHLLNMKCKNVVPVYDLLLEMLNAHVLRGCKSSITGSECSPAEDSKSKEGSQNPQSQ
Chain of Androgen receptor (Homo sapiens) (P10275 whole entry, looked up): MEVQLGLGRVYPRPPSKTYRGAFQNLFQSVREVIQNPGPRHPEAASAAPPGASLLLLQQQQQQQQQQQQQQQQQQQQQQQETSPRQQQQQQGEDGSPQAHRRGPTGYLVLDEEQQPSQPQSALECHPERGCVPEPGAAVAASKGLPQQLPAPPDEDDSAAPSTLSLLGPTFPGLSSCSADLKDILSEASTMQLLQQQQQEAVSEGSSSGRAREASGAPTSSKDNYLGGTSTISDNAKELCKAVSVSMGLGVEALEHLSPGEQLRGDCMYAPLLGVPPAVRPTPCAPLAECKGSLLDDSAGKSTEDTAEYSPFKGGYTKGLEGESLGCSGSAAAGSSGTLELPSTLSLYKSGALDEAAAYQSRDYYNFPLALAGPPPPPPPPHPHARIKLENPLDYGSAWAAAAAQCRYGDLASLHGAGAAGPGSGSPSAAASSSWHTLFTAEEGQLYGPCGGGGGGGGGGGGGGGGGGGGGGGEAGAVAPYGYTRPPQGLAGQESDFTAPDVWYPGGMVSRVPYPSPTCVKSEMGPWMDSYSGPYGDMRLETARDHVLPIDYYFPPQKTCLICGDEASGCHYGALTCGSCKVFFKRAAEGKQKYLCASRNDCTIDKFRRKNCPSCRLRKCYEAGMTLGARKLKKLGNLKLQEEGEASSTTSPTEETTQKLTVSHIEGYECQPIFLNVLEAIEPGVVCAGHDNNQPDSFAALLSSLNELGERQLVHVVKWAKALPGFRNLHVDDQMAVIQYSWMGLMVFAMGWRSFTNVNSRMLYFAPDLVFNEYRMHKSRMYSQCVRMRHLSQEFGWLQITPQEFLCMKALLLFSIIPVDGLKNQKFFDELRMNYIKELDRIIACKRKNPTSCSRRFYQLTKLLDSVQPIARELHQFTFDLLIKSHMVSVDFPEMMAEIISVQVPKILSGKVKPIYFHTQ

Cn1c(=O)[nH]c2ncn(C)c2c1=O
inactive: Potency [1] | Potency [2] | Potency [3] | Potency [4] | Potency [5] | Potency [6] | Potency [7] | Potency [8] | Potency [9] | Potency [10] | Potency [11] | Potency [12] | Potency [13] | Potency [14] | Potency [15] | Potency [16]

Cc1cccc2c1ccc1ccccc12
active: Potency [10] 15.4 µM
inactive: Potency [1] | Potency [2] | Potency [3] | Potency [4] | Potency [5] | Potency [6] | Potency [7] | Potency [8] | Potency [9] | Potency [11] | Potency [17] | Potency [12] | Potency [13] | Potency [14] | Potency [15] | Potency [16] | Potency [18]

CC1(C)[C@H](C(=O)OCc2cccc(Oc3ccccc3)c2)[C@@H]1C=C(Cl)Cl
inactive: Potency [1] | Potency [2] | Potency [3] | Potency [4] | Potency [5] | Potency [6] | Potency [7] | Potency [8] | Potency [9] | Potency [10] | Potency [11] | Potency [17] | Potency [12] | Potency [13] | Potency [14] | Potency [15] | Potency [16]

[Cl][Sc]([Cl])[Cl]
inactive: Potency [1] | Potency [2] | Potency [3] | Potency [4] | Potency [5] | Potency [6] | Potency [7] | Potency [8] | Potency [9] | Potency [10] | Potency [11] | Potency [17] | Potency [12] | Potency [14] | Potency [15] | Potency [16]

CCN(CCC#N)c1ccc(N=Nc2ccc([N+](=O)[O-])cc2)cc1
inactive: Potency [1] | Potency [2] | Potency [3] | Potency [4] | Potency [5] | Potency [6] | Potency [7] | Potency [8] | Potency [9] | Potency [10] | Potency [13] | Potency [14] | Potency [15] | Potency [16] | outcome [19] | Potency [18]
active: Potency [17] 15.4 µM

CCCCNc1ccc(NCCCC)c2c1C(=O)c1ccccc1C2=O
inactive: cytotoxicity increase [1] 1.22% [at 15.8 µM] | activity change, negative = cytotoxic [2] 0.554% [at 15.8 µM] | activity change, negative = cytotoxicity [3] -0.0547% [at 15.8 µM] | activity change, negative = cytotoxicity [4] 3.79% [at 15.8 µM] | activity change [5] 0.839% [at 15.8 µM, hits give high values] | activity change, negative = cytotoxicity [6] 1.94% [at 15.8 µM] | cytotoxicity increase [7] -2.69% [at 15.8 µM] | activity change, negative = cytotoxicity [8] -14.1% [at 19 µM] | viability change, negative = cytotoxic [9] -9.45% [at 19 µM] | activity, negative = inhibition [10] -3.08% [at 19 µM] | activity change, negative = inhibition [11] 2.76% [at 19 µM] | viability change, negative = cytotoxic [13] -17.5% [at 19 µM] | viability change, negative = cytotoxic [14] -12.9% [at 19 µM] | activity change [15] -0.26% [at 18.9 µM, hits give high values] | activity change, negative = inhibition [16] -20.1% [at 19 µM] | activation [19] -2.22% [at 19 µM] | activity, negative = inhibition [18] 17.4% [at 19 µM]
